Assay [1] deals with Plasmodium falciparum Sir2 (PF13_0152, Sir2A). Briefly: Plasmodium falciparum Sir2A binding compounds – biochemical, small-molecule microarray, 635 nm fluorescence, primary screen (AID 1098).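 Note: score merges spot fluorescence intensity with its signal-to-noise ratio.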 To be noted: fluorescence 635 nm, higher = more signal.
The nature of assay [2]: probe aDKK1 binding to arrayed compounds – biochemical, biotinylated probe, 635/667 nm fluorescence, primary screen (AID 1099).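 Note: score merges 667nm spot fluorescence with signal to noise across triplicate slides.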 The settings on record: small-molecule microarray, higher = more signal.
Assay [3] in a line: probe aCHRDL2 binding to arrayed compounds – biochemical, biotinylated probe, 635/667 nm fluorescence, primary screen (AID 1100). The settings on record: small-molecule microarray, higher = more signal.
Assay [4] in a line: change in splice reporter luminescence, either direction, cell-based, HEK293, spliceosome inhibition project, primary screen (AID 1101).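 Note: HEK293 cells carrying a splicing-competent luciferase reporter gene; test concentration not given here.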 To be noted: HEK293 splicing luciferase reporter, 24 h, higher = more signal, called active from +8 up or from −8 down.
Assay [5] addresses Fibroblast growth factor 10 (Homo sapiens) (UniProt O15520). Briefly: compounds binding fibroblast growth factor 10 – biochemical, small-molecule microarray, 635 nm fluorescence, primary screen (AID 1102). To be noted: FGF10 binding, fluorescence 635 nm, higher = more signal.
The subject of assay [6] is glycogen synthase kinase-3 (GSK3A per assay name; protocol says GSK3B). The assay is described as follows: compounds binding glycogen synthase kinase-3 – biochemical, small-molecule microarray, 635 nm fluorescence, GSK3A, primary screen (AID 1103). Note: the record names both GSK3A and GSK3B. The settings on record: fluorescence 635 nm, higher = more signal.
Assay [7] addresses Epidermal growth factor receptor (Homo sapiens) (UniProt P00533). Briefly: compounds binding epidermal growth factor receptor – biochemical, small-molecule microarray, 635 nm fluorescence, primary screen (AID 1104).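 Note: score merges 667 nm emission intensity with spot signal to noise over triplicate slides.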 The settings on record: EGFR binding, higher = more signal.
The target of assay [8] is Follistatin-related protein 3 (Homo sapiens) (UniProt O95633). The assay is described as follows: compounds binding follistatin-related protein 3 – biochemical, small-molecule microarray, 635 nm fluorescence, primary screen (AID 1105).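 Note: score merges emission near 667 nm and signal to noise per printed spot across three slides.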 To be noted: FSTL3 binding, higher = more signal.
The target in assay [9] is Dickkopf-related protein 1 (Homo sapiens) (UniProt O94907). Briefly: small molecules binding DKK1 protein – biochemical, small-molecule microarray, 635 nm fluorescence scan, primary screen (AID 1106).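 Note: score merges emission near 667 nm with signal to noise over three replicate slides.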 The settings on record: higher = more signal.
The test system of assay [10] is Inhibin beta A chain (activin A). The assay is described as follows: small molecules binding activin A – biochemical, small-molecule microarray, 635 nm fluorescence scan, primary screen (AID 1107).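 Note: mouse activin A protein probed at 4.33 µg/mL on printed slides; score merges bound-protein fluorescence near 667 nm with spot signal-to-noise.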 To be noted: INHBA, higher = more signal.
The subject of assay [11] is Human papillomavirus type 1a protein E7 (residues 44-93). The assay is described as follows: small molecules binding HPV E7 44-93 – biochemical, small-molecule microarray, residues 44-93, 635 nm fluorescence, primary screen (AID 1108).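 Note: E7 fragment applied at 1 µg/mL in TBST for 1 h at 4 C; score combines spot fluorescence with its signal to noise ratio.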 The settings on record: fluorescence 635 nm, higher = more signal.
A short description of assay [12]: hepatitis C replication reporter changes, two-sided – Huh7 cells, luciferase reporter, HCV replication inhibitor project, primary screen (AID 1109).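 Note: huh7 hepatoma cells harbouring a luciferase neomycin HCV replicon reporter; luciferase luminescence as measure of HCV replicon replication; test concentration not given here.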 The settings on record: Huh7 HCV replicon luciferase reporter, 48 h; higher = more signal.
For assay [13], the target named is Left-right determination factor 2 (Homo sapiens) (UniProt O00292). The assay is described as follows: small molecules binding LEFTY2 protein – biochemical, small-molecule microarray, 635 nm fluorescence scan, primary screen (AID 1110). The settings on record: higher = more signal.
Assay [14] addresses Calmodulin-1 (Homo sapiens) (UniProt P0DP23). The assay is described as follows: small molecules binding calmodulin-1 with EGTA – biochemical, small-molecule microarray, Cy5-labelled CALM1, profiling panel (AID 1111).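 Note: labelled calmodulin applied in Tris saline Tween buffer holding calcium plus EGTA and DTT.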 The settings on record: Cy5-CALM1 binding fluorescence, higher = more signal.
Assay [15] shares this target. The assay is described as follows: small molecules binding Ca-loaded calmodulin-1 – biochemical, small-molecule microarray, Cy5-labelled CALM1, plus calcium, artefact control for SMM control-protein annotation, profiling panel (AID 1112).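 Note: score merges spot fluorescence with signal to noise from triplicate slides.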 To be noted: Cy5-CALM1 binding fluorescence, higher = more signal.
The nature of assay [16]: probe aWnt5a binding to arrayed compounds – biochemical, biotinylated probe, 635/667 nm fluorescence, primary screen (AID 1113).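 Note: score merges 667 nm fluorescence intensity with signal-to-noise per printed feature.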 The settings on record: small-molecule microarray, higher = more signal.
Assay [17] can be described thus: probe aShh binding to arrayed compounds – biochemical, biotinylated probe, 635/667 nm fluorescence, primary screen (AID 1114).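 Note: probe is biotin-labelled aShh protein from a stem cell growth factor screen; measures binding of labelled protein to compounds printed on the slide; score merges feature fluorescence at 667 nm with signal-to-noise.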 To be noted: small-molecule microarray, higher = more signal.
The nature of assay [18]: probe aNog binding to arrayed compounds – biochemical, biotinylated probe, 635/667 nm fluorescence, primary screen (AID 1115).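 Note: probe is biotinylated aNog protein used at 0.15 µg/mL for 1 h at 4 C; z-score combines 667 nm fluorescence of each spot with its signal to noise.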 To be noted: small-molecule microarray, higher = more signal.
Assay [19] addresses Torsin-1A-interacting protein 1 (Homo sapiens) (UniProt Q5JTV8). Briefly: compound microarray binding of lysate hLAP1 – cell lysate, small-molecule microarray, COS7 lysate, 635/667 nm fluorescence, primary screen (AID 1116). To be noted: 635 nm fluorescence, higher = more signal.
Assay [20] has as its target Alpha-bungarotoxin (Bungarus multicinctus) (UniProt P60615). Briefly: compounds binding labelled alpha-BTX control protein – biochemical, small-molecule microarray, Alexa647 label, 635/667 nm fluorescence, artefact control for SMM control protein annotation, profiling panel (AID 1117). The settings on record: alpha-BTX-A647 binding fluorescence, higher = more signal.

The values below come from PubChem BioAssay.

The structures appear in SMILES notation. Calls of active or inactive are those of the source.

Epidermal growth factor receptor (Homo sapiens), sequence (P00533 whole entry, looked up): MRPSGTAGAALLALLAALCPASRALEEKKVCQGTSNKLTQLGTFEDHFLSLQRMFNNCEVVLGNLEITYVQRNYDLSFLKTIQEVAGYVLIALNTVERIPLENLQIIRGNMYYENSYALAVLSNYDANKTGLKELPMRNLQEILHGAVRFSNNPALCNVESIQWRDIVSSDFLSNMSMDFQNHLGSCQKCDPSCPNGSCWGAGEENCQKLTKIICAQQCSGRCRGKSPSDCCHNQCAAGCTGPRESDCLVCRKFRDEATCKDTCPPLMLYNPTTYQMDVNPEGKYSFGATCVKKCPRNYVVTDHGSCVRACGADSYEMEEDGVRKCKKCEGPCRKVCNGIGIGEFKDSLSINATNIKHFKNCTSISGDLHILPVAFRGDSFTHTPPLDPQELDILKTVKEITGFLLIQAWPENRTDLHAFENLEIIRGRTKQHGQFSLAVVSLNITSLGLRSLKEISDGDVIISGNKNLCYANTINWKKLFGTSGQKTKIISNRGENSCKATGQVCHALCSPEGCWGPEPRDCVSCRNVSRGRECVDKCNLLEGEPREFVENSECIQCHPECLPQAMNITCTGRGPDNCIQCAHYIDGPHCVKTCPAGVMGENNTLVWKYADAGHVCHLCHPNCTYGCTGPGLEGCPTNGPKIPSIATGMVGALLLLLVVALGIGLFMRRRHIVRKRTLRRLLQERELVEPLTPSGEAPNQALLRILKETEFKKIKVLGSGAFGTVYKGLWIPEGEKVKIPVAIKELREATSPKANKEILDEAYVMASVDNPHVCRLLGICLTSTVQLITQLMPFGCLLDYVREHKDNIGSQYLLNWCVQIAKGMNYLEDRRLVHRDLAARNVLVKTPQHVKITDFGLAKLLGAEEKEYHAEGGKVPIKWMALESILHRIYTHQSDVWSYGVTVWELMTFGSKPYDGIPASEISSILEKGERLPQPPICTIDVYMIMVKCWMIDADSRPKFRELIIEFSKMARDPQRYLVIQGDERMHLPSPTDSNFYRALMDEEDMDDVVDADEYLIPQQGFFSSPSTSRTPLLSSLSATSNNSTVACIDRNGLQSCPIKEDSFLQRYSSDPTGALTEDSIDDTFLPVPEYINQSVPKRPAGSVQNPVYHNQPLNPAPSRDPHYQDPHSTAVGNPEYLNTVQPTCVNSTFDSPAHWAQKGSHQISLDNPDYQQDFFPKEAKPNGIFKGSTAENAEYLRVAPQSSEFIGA
Alpha-bungarotoxin (Bungarus multicinctus), sequence (P60615 whole entry, looked up): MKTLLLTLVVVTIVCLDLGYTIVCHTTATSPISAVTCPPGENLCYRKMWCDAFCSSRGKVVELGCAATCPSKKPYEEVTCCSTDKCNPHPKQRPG
Left-right determination factor 2 (Homo sapiens), sequence (O00292 whole entry, looked up): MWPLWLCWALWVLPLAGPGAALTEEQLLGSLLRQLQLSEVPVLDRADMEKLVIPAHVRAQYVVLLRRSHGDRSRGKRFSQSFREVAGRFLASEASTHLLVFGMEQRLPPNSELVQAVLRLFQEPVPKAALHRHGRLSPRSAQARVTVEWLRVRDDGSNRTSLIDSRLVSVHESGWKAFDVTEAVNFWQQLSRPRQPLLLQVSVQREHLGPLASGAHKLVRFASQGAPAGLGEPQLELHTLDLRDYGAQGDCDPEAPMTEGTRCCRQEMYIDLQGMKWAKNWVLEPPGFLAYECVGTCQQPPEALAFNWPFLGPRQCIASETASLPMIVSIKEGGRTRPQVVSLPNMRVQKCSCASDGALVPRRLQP
Torsin-1A-interacting protein 1 (Homo sapiens), sequence (Q5JTV8 whole entry, looked up): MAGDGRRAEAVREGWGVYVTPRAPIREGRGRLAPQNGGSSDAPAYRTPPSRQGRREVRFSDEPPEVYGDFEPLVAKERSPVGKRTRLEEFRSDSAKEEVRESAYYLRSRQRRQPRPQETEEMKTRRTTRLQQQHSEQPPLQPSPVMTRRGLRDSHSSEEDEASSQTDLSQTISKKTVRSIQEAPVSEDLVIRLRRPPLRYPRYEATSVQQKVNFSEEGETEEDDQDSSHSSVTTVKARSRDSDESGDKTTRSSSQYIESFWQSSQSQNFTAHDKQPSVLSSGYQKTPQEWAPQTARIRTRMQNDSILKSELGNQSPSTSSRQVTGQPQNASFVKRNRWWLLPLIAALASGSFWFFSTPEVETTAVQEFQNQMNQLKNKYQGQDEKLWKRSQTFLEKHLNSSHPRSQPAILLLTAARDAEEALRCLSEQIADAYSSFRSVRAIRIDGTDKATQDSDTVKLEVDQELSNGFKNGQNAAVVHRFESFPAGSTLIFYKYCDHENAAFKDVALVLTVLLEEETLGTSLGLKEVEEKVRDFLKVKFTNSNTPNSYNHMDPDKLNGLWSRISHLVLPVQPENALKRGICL
Follistatin-related protein 3 (Homo sapiens), sequence (O95633 whole entry, looked up): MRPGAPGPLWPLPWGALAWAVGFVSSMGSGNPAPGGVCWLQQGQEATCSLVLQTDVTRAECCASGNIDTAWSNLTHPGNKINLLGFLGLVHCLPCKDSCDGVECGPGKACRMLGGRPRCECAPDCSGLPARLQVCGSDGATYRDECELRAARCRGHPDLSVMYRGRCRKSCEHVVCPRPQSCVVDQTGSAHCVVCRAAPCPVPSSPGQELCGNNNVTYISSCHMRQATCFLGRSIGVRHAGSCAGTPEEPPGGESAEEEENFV
Dickkopf-related protein 1 (Homo sapiens), sequence (O94907 whole entry, looked up): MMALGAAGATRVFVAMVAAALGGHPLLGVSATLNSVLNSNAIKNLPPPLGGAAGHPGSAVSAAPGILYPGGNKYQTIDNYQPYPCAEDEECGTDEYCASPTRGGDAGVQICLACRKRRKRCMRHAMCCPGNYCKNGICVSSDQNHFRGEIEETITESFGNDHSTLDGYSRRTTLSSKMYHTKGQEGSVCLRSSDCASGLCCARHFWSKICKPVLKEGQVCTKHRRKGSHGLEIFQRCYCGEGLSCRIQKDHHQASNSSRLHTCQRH
Fibroblast growth factor 10 (Homo sapiens), sequence (O15520 whole entry, looked up): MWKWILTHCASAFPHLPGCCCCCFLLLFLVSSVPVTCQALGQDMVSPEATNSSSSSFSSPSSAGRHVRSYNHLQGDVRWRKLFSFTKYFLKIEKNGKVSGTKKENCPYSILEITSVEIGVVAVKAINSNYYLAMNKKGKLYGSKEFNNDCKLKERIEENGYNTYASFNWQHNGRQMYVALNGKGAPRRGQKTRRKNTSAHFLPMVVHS

With `C=CCC(OC(C)=O)[C@@H]1[C@@H](N(Cc2cc3ccccc3o2)C(=O)Cc2ccc(F)cc2)c2cc(OCCCO)ccc2N1C(=O)c1ccc2ccccc2c1` (stereo not given in full), the composite z-score in [1] is -0.365; in assay [2] it was -0.0572; in assay [3], 0.165; in assay [5], -0.234; in assay [6] it was -0.711; in assay [7] it was 0.0137. Besides, the composite z-score in [8] is 0.331; in assay [9], 0.0521; in assay [10] it was 1.04; in assay [11], -0.722; in [13], -0.453; in [14], -0.478. Also, the composite z-score is -0.06 in assay [15]; -0.0843 in assay [16]; 0.179 in [17]; -0.24 in [18]; 0.0682 in assay [19]; 1.29 in [20]. For the same molecule, the results for the z-score in assay [4] and in assay [12] were 0.111 (inactive) and -1.18, respectively.
On to `COC(=O)[C@@]1(Cc2ccc(OC)cc2)[C@H]2c3cc(C(=O)N(C)C)n(Cc4ccc(Cl)c(C(F)(F)F)c4)c3C[C@H]2CN1C(=O)c1ccccc1`, for which the composite z-score is 0.546 in [1]; 1.45 in assay [2]; 1.49 in assay [3]; 0.523 in assay [5]; 0.363 in [6]; -0.242 in assay [7]. Besides, the composite z-score was 0.83 in assay [8]; -1.12 in [9]; 0.986 in assay [10]; 1.39 in assay [11]; -0.566 in [13]; 1.41 in assay [14]. In addition, the composite z-score in assay [15] was 1.12; in [16], 0.235; in assay [17], 1.19; in [18] it was 2.18; in assay [19], 0.535; in [20] it was 0.99. Besides, the z-score in assay [4] is 0.524 (inactive); in assay [12], -2.
As to `CCCCN1CC=CC23O[C@@H]4/C=C\CCC(C)OC(=O)C4[C@H]2C(=O)N(C(CO)C(C)C)[C@@H]3C1=O` (stereo not given in full), the composite z-score in assay [1] was 1.73; in [2] it was -0.207; in assay [3], -0.176; in [5] it was 0.384; in assay [6], 0.347; in [7], -0.474. For the same molecule, the composite z-score in [8] is 0.167; in assay [9], 0.125; in assay [10], 1.14; in assay [11], -0.164; in assay [13], -0.406; in assay [14], -0.708. Further, the composite z-score in assay [15] is -0.926; in assay [16] it was -0.0403; in assay [17], 0.186; in assay [18], -0.278; in assay [19], 1.36; in assay [20], -0.312. Besides, the z-score in assay [4] is 0.0563 (inactive); in assay [12] it was -0.768.
Take `COc1ccc([Si](C)(C)[C@@H]2[C@@H](CC(=O)N3Cc4ccccc4C[C@H]3CO)O[C@]3(C(=O)N(Cc4cccc(N5C(=O)c6cccc7cccc5c67)c4)c4ccccc43)[C@H]2C)cc1`: the composite z-score was 1.25 in assay [1]; -0.199 in [2]; 0.208 in assay [3]; 0.579 in assay [5]; 0.313 in [6]; 0.982 in [7]. Moreover, the composite z-score in [8] stood at 1.43; in assay [9], 1.43; in [10], 0.636; in assay [11], 1.21; in assay [13], 0.98; in assay [14], 0.937. In addition, the composite z-score was 1.46 in [15]; -0.0685 in assay [16]; -0.17 in [17]; -0.237 in assay [18]; 0.83 in assay [19]; 0.886 in assay [20]. The results for the z-score in assay [4] and in assay [12] were 0.93 (inactive) and -3.68, respectively.
`COc1ccc(NC(=O)O[C@H]2[C@H](OC(=O)Nc3ccccc3)[C@H](OC(=O)Nc3ccccc3)[C@@H](OC)O[C@@H]2CO)cc1`: the composite z-score in [1] is 1.58; in assay [2], 0.891; in assay [3], 0.816; in [5], 1.27; in [6], 1.07; in assay [7], -0.171. Also, the composite z-score was 0.806 in assay [8]; 0.426 in [9]; 0.593 in assay [10]; 1.25 in [11]; 0.249 in assay [13]; 0.692 in assay [14]. In addition, the composite z-score was -0.17 in assay [15]; 0.161 in assay [16]; 0.163 in [17]; -0.413 in assay [18]; 0.634 in assay [19]; 1.12 in [20]. In addition, the z-score in assay [4] was -0.0162 (inactive); in assay [12] it was -2.76.
